Test [1] addresses Estrogen receptor (Homo sapiens) (UniProt P03372). As to the kind of experiment: qHTS assay for small molecule antagonists of estrogen receptor alpha signaling (AID 588513; active = well fitted curve in the direction sought with a large enough effect in the signal ratio, with a control signal flat, not every such curve was filed as active; the % refers to the signal ratio; note: % is set by controls: 0 for no effect and ±100 for the full control effect). Summed up:
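Antagonist-mode qHTS in ER-alpha-UAS-bla HEK 293 cells: compound titration, 0.5nM estradiol for 18 h, CCF4 fluorescence, Hill-derived IC50.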
On the technique in general: In qHTS, concentration-response curves come from the screen itself.

Test [2] shares this target. The test is described as follows: qHTS assay for small molecule agonists of estrogen receptor alpha signaling (AID 588514). Note: potency is the fitted concentration of half-maximal effect; nearly all actives have a fitted effect of over 70% in size. Put shortly:
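Cells were plated at 5000/well, incubated 4 hrs at 37 C, dosed with compound titration series, incubated 18 hrs at 37 C, loaded with CCF4 dye for 2 hrs at RT, then fluorescence was read.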

Test [3] addresses Bile acid receptor (Homo sapiens) (UniProt Q96RI1). As to the kind of experiment: qHTS assay for small molecule antagonists of farnesoid X receptor signaling (AID 588526). Note: % is set by controls: 0 for no effect and ±100 for the full control effect. Put shortly: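 Antagonist mode: titrated compounds tested against chenodeoxycholic acid stimulation (normalized to 50 uM CDCA and DMSO) in GeneBLAzer HEK293T cells for 16 h. Beta-lactamase read by CCF4 fluorescence; IC50 from Hill fits.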

A short description of test [4]: qHTS assay for small molecule antagonists of peroxisome proliferator-activated receptor delta signaling (AID 588535; active = well fitted inhibition curve with a large enough effect in the signal ratio, with a control signal flat, not every such curve was filed as active; the % refers to the signal ratio;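 for max response: cells co-treated with a PPAR-delta agonist as stimulator during compound exposure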). Conditions: HEK293T PPARd-UAS-bla, beta-lactamase FRET ratio, 18 h; 460 nm channel. Put shortly: (§1)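 Antagonist-mode beta-lactamase reporter (GeneBLAzer PPAR-delta-UAS-bla) in HEK293T cells, 2% charcoal/dextran FBS, 4000 cells/well. Compound titrations, 18 h at 37 C; CCF4 ratio read, IC50 and efficacy from Hill fits.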

Test [5] has as its target Peroxisome proliferator-activated receptor delta (Homo sapiens) (UniProt Q03181). Described as above. Summed up: as §1
Test [6] deals with Peroxisome proliferator-activated receptor gamma (Homo sapiens) (UniProt P37231). As to the kind of experiment: qHTS assay for small molecule agonists of peroxisome proliferator-activated receptor gamma signaling (AID 588536; active = well fitted curve in the direction sought with a large enough effect in the signal ratio, with a control signal flat, not every such curve was filed as active; the % refers to the signal ratio;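 note: 0% = DMSO basal wells and 100% = rosiglitazone at 2 µM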). Summed up:
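Ratiometric blue/green fluorescence (405 nm excitation; 460 and 530 nm emission) from CCF4-loaded HEK293 reporter cells serves as signal. Exposure to test compounds lasts 16 h at 37 C in medium containing 1% charcoal/dextran-treated serum.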

Test [7] has as its target Vitamin D3 receptor (Homo sapiens) (UniProt P11473). As to the kind of experiment: qHTS assay for small molecule antagonists of vitamin D receptor signaling (AID 588541).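 Note: receptor activated by calcitriol during compound treatment; series mostly up to about 77 µM; % is set by controls: 0 for no effect and ±100 for the full control effect.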 Summed up:
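VDR-UAS-bla HEK293T cells in 2% charcoal-stripped FBS were stimulated with 1-alpha,25-dihydroxyvitamin D3 (3 nM final) plus compound for 16 h at 37 C. The beta-lactamase CCF4 readout was normalized to 50 nM agonist and DMSO, and Hill fits gave IC50.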

Test [8] shares this target. As to the kind of experiment: qHTS assay for small molecule agonists of vitamin D receptor signaling (AID 588543).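 Note: 0% = DMSO basal and 100% = reference agonist control.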 Put shortly: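 Measured: β-lactamase reporter activity (CCF4, 405 nm excitation, 460/530 nm emission) in HEK293T VDR-UAS-bla cells after 16 h compound exposure at 37 °C. Normalization against 50 nM 1α,25-dihydroxyvitamin D3 and DMSO; Hill-fit EC50.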
Test [9] is described as follows: qHTS assay for small molecule agonists of retinoid X receptor alpha signaling (AID 588544).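 For activation: 0% = DMSO basal wells and 100% = reference agonist.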 The note with it: HEK293T RXRa-UAS-bla, beta-lactamase reporter, 18 h; 530 nm emission.
The target in test [10] is Retinoic acid receptor RXR-alpha (Homo sapiens) (UniProt P19793). The description is as above.
Chain of Retinoic acid receptor RXR-alpha (Homo sapiens) (P19793 whole entry, looked up): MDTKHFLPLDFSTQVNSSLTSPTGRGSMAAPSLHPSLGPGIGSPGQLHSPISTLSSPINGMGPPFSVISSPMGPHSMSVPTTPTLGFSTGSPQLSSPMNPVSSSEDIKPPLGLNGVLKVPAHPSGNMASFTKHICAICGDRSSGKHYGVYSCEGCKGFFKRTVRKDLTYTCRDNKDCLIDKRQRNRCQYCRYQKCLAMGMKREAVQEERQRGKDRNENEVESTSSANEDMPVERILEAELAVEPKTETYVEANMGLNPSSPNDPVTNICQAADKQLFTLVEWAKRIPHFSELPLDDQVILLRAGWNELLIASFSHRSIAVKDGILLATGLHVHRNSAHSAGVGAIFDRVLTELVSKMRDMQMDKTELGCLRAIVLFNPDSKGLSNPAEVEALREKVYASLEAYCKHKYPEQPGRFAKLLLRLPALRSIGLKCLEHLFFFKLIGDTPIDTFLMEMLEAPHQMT
The target of test [11] is Thyroid hormone receptor beta (Homo sapiens) (UniProt P10828). The test is described as follows: qHTS assay for small molecule agonists of thyroid hormone receptor beta signaling (AID 588545).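 Note: 0% = DMSO only and 100% = 10 nM T3.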 Summed up: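 Beta-lactamase reporter activity under TR response element control is measured in HEK 293 cells after 18 hrs compound exposure. Signal is ratiometric CCF4 fluorescence, 460/530 nm.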
Chain of Thyroid hormone receptor beta (Homo sapiens) (P10828 whole entry, looked up): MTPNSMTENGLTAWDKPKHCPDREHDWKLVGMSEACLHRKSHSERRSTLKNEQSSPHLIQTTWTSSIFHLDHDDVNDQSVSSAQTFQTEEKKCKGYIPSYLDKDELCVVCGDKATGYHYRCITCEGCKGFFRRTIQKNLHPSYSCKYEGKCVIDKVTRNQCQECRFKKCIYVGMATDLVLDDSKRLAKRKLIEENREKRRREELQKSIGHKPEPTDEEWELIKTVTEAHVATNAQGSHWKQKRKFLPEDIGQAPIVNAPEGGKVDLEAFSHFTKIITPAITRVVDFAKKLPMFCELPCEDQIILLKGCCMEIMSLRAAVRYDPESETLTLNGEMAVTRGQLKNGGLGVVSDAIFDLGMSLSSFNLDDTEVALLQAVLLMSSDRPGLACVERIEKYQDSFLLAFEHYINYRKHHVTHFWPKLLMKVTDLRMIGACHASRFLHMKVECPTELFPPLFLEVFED

A short description of test [12]: qHTS assay for small molecule antagonists of retinoid X receptor alpha signaling (AID 588546; active = well fitted inhibition curve with a large enough effect in the signal ratio, with a control signal flat, not every such curve was filed as active; the % refers to the signal ratio;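 note: cells stimulated with 9-cis-retinoic acid as agonist; % is set by controls: 0 for no effect and ±100 for the full control effect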). The note with it: HEK293T RXRa-UAS-bla, beta-lactamase ratio, antagonist mode; measured here: W530 green channel, cytotoxicity proxy. Summed up: (§2)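 Beta-lactamase reporter inhibition, read as CCF4 fluorescence ratio (ex 405, em 460/530 nm) after 2 h at RT. HEK293T UAS-bla cells, 2500/well, were stimulated with 9-cis-RA at 500 or 100 nM final alongside test compound for 18 h at 37 C.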

The target of test [13] is Retinoic acid receptor RXR-alpha (Homo sapiens) (UniProt P19793). The description is as above. The note with it: HEK293T RXRa-UAS-bla, beta-lactamase ratio, antagonist mode. Summed up: as §2
Test [14] can be described thus: qHTS assay for small molecule agonists of the antioxidant response element (ARE) signaling pathway (AID 651741; active = well fitted activation curve with a large enough effect in the signal ratio; the % refers to the signal ratio; note: potency is the fitted concentration of half-maximal effect). Summed up:
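CellSensor ARE-bla HepG2 cells (2,000/well) carrying ARE-driven beta-lactamase, exposed 16 h at 37 C. LiveBLAzer B/G FRET substrate added for 2 h at room temperature; fluorescence intensity read.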

The nature of test [15]: qHTS assay for small molecule activators of the p53 signaling pathway (AID 651743; active = well fitted activation curve with a large enough effect in the signal ratio, not every such curve was filed as active; the % refers to the signal ratio; note: series mostly up to about 92 µM; % of control where 0% means no effect). The note with it: HCT-116 p53RE-bla, beta-lactamase FRET ratio, 16 h; activation: stronger effect = higher value. Summed up: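 p53RE-bla HCT-116 cells carrying a beta-lactamase reporter under p53 response elements were exposed to compounds for 16 hours at 37 C. Reporter activity read as fluorescence after 2 hours at room temperature with LiveBLAzer B/G FRET substrate.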

Test [16] can be described thus: qHTS assay for small molecule activators of the nuclear factor-kappa B (NF-kB) signaling pathway (AID 651749; active = well fitted activation curve with a large enough effect in the signal ratio; the % refers to the signal ratio; note: series mostly up to about 77 µM; % of control where 0% means no effect). The note with it: NF-kB-bla ME-180 cells, beta-lactamase FRET ratio, 16 h; stronger effect = higher value. Put shortly:
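NF-kB-bla ME-180 cells carrying a beta-lactamase reporter under an NF-kB response element, 2,000 cells/well, exposed to compound for 16 hr at 37C; FRET-based beta-lactamase fluorescence read-out of pathway activation.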

Test [17] in a line: qHTS assay for environmental chemicals that activate the Aryl hydrocarbon Receptor (AhR) signaling pathway (AID 651777; active = well fitted curve in the direction sought with a large enough effect; an effect the other way counts as inactive or inconclusive; note: % of control where 0% means no effect; nearly all actives have a fitted effect of over 15% in size). Conditions: 1A2-DRE human hepatoma cells, luciferase, 24 h; activation: stronger effect = higher value. Summed up: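 Quantitative HTS in stably transfected human liver-derived cells whose luciferase gene sits downstream of the CYP1A2 promoter and dioxin response element. After 24 hr exposure at 37 C, One-Glo luminescence was measured.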

Test [18] addresses Peroxisome proliferator-activated receptor alpha (Homo sapiens) (UniProt Q07869). As to the kind of experiment: qHTS assay for small molecule agonists of the peroxisome proliferator-activated receptor alpha (PPARalpha) signaling pathway (AID 651778; active = well fitted curve in the direction sought with a large enough effect; an effect the other way counts as inactive or inconclusive; note: % of control where 0% means no effect). Conditions: PathHunter PPARalpha complementation, chemiluminescence, 6 h; max response: stronger effect = higher value. Summed up: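 Enzyme-fragment complementation assay in which ligand-bound PPARalpha translocates and forms an active enzyme that generates chemiluminescence. Cells were plated overnight, exposed to compound for 6 hr at 37 C, and then given detection reagent for 60 min at room temperature.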

Test [19] is described as follows: qHTS assay for small molecule agonists of the antioxidant response element (ARE) signaling pathway measured by Nrf2-dependant transcriptional activity - cell viability counter screen (AID 720653; active = well fitted curve in the direction sought with a large enough effect in the repeat runs; an effect the other way counts as inactive or inconclusive; note: % is set by controls: 0 for no effect and ±100 for the full control effect). The note with it: ARE-bla HepG2 viability, CellTiter-Glo ATP luminescence, 16 h; max response: stronger effect = lower value. Put shortly:
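ARE-bla HepG2 cells treated with compounds for 16 h at 37C; this counter screen measures viability as intracellular ATP by CellTiter-Glo luminescence after 30 min at room temperature.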

In test [20] the target is Tyrosyl-DNA phosphodiesterase 1 (Homo sapiens) (UniProt Q9NUW8). The test is described as follows: Confirmation Assay for Inhibitors of Tyrosyl-DNA Phosphodiesterase (TDP1) (AID 489007; active = well fitted curve in the direction sought with a large enough effect; an effect the other way counts as inactive or inconclusive; note: potency is the fitted concentration of half-maximal effect; nearly all actives have a fitted effect of over 40% in size). Conditions: recombinant human TDP1 enzymatic activity, dose-response. Put shortly: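 Tdp1 1 nM + cpd, 15 min RT; add biotin/phosphotyrosine-FITC oligo 15 nM, 5 min RT; add AS donor/acceptor beads 10 ug/ml, 10 min RT; read AlphaScreen. No-enzyme wells = max signal.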
Chain of Tyrosyl-DNA phosphodiesterase 1 (Homo sapiens) (Q9NUW8 whole entry, looked up): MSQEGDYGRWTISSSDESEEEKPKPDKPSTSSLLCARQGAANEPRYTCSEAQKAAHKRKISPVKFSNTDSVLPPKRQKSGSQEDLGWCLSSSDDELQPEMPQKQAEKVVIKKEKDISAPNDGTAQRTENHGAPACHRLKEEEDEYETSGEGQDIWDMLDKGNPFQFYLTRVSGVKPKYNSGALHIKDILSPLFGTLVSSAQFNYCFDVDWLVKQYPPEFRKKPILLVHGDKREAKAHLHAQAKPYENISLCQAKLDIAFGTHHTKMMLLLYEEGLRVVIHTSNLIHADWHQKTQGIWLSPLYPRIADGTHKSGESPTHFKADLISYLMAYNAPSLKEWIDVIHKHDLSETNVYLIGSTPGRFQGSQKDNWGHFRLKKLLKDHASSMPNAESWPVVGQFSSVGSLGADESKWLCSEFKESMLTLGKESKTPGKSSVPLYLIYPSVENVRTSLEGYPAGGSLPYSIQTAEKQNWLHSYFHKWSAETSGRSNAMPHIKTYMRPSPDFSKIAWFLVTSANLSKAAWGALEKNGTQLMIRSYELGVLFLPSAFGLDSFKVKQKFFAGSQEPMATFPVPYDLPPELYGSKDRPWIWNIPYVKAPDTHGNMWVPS

Records with an inconclusive call do not appear. Activity calls are given as the source filed them. Unless noted, calls come from the whole dose curve.

Chain of Vitamin D3 receptor (Homo sapiens) (P11473 whole entry, looked up): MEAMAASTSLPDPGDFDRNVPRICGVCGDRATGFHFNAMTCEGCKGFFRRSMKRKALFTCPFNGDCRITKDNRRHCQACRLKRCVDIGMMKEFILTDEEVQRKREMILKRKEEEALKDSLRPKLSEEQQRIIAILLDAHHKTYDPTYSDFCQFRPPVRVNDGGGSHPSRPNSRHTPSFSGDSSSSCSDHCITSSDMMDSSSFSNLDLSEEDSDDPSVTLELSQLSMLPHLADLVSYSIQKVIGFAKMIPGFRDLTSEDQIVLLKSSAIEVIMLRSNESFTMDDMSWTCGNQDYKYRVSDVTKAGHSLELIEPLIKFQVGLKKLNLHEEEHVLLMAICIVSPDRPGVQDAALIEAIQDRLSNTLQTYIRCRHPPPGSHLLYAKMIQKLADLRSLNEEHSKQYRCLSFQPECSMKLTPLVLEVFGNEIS
Chain of Estrogen receptor (Homo sapiens) (P03372 whole entry, looked up): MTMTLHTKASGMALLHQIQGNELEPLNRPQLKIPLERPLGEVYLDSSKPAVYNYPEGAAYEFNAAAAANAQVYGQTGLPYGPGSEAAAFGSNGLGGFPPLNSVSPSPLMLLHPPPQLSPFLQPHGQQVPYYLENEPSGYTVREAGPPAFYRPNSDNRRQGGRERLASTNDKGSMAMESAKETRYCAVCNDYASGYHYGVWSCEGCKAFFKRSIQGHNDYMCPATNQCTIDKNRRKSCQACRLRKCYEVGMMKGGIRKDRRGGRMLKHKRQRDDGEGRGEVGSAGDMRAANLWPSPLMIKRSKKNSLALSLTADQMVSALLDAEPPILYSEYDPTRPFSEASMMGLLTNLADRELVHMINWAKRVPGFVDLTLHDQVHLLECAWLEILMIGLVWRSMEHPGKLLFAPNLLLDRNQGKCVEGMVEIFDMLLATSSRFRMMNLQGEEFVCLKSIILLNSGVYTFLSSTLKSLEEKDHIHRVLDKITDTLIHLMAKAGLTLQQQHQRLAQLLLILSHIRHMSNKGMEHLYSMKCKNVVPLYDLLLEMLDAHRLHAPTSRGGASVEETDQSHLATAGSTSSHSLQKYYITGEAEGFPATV
Chain of Peroxisome proliferator-activated receptor gamma (Homo sapiens) (P37231 whole entry, looked up): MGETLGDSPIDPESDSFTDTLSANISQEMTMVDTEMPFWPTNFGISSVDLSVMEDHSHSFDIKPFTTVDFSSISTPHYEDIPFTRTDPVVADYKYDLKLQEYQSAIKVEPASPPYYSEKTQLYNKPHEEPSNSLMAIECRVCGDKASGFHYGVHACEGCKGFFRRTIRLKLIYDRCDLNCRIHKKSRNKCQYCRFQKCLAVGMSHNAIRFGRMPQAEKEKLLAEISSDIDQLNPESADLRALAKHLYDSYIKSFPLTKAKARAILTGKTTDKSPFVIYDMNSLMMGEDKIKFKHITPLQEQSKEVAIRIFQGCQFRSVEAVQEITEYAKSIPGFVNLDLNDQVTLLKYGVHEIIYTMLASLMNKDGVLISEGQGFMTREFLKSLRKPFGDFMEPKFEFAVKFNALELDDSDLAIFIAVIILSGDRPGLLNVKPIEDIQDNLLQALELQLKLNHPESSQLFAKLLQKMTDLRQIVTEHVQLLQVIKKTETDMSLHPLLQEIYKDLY
Chain of Peroxisome proliferator-activated receptor alpha (Homo sapiens) (Q07869 whole entry, looked up, the tested form may be a part): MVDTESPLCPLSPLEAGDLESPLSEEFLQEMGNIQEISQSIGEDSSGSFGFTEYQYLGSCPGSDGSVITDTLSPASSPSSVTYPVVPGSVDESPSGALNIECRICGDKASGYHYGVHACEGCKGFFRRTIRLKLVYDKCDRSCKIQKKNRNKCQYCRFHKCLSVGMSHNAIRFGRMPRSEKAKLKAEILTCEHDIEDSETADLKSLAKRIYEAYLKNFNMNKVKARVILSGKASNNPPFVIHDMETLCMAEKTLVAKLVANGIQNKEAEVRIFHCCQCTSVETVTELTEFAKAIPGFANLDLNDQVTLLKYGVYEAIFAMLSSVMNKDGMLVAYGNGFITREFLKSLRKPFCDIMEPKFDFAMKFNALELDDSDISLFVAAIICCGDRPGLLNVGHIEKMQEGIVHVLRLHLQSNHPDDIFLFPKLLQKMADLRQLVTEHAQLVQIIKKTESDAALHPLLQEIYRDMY
Chain of Peroxisome proliferator-activated receptor delta (Homo sapiens) (Q03181 whole entry, looked up): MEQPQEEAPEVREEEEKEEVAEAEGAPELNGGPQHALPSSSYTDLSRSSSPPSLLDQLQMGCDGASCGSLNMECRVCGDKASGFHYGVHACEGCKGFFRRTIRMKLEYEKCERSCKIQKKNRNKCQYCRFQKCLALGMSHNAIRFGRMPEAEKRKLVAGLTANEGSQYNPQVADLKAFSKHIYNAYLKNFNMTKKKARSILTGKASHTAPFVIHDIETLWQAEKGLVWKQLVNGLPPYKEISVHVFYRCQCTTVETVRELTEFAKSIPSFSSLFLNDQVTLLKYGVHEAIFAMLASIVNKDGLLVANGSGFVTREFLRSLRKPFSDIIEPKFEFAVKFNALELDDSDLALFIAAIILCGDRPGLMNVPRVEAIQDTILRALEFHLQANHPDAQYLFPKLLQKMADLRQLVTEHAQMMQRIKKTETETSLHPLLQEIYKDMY
Chain of Bile acid receptor (Homo sapiens) (Q96RI1 whole entry, looked up): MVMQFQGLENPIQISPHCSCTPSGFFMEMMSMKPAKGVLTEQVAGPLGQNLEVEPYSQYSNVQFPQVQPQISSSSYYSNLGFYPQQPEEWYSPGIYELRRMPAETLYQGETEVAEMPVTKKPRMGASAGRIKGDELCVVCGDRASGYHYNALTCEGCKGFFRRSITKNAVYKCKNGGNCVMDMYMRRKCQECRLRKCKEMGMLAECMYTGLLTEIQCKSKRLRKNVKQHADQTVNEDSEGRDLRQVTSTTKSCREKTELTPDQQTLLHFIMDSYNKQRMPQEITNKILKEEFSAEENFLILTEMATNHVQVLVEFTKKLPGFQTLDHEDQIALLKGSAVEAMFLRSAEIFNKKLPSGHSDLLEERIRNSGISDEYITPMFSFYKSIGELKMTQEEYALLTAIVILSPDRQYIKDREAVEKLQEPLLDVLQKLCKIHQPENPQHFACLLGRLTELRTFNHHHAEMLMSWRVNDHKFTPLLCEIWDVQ

Take `N[C@@H](Cc1ccccc1)C(=O)O`: the compound was called inactive in test [1], in test [5] and in test [6]. Moreover, the Potency is 11.2 µM (active) in test [2] and 54.5 µM (active) in test [14]. Moreover, the Potency entry in [3], in [7], in test [8], in test [10] and in test [11] was “inactive” each time. Also, the max response in test [4] was -16.9%; in test [9], -4.85%; in test [12], -15%; in [13], 7.11% (inactive); in test [18], -0.0138% (inactive); in test [19], -5.99% (inactive). Further, the results for the activation in test [15], in [16] and in [17] were -1.26% (inactive), 0.13% (inactive) and -0.444% (inactive), respectively.
Turning to `O=C(O)[C@@H](O)[C@@H](O)[C@H](O)[C@H](O)CO`, the Potency in [20] was 5.01 µM (active).

For the origin of these results see PubChem BioAssay (NCATS).
